Sampled rows, rich in hits. Any-hit rate of the full collection: about 2.6%.
Cruzain inh Det – inhibitors of Trypanosoma cruzi cruzain with detergent. AID 1478. actives 0.43% (n = 200,000). Potency, µM, inactives show max response, negative = inhibition, hits mostly inhibitors. purified cruzain, Z-FR-AMC fluorescence, 0.01% Triton. P25779;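 note: plate controls were neutral wells for no effect and buffer without enzyme for full effect; nearly all actives have a fitted effect of over 40% in size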
Target sequence (P25779 123-467 limits assumed): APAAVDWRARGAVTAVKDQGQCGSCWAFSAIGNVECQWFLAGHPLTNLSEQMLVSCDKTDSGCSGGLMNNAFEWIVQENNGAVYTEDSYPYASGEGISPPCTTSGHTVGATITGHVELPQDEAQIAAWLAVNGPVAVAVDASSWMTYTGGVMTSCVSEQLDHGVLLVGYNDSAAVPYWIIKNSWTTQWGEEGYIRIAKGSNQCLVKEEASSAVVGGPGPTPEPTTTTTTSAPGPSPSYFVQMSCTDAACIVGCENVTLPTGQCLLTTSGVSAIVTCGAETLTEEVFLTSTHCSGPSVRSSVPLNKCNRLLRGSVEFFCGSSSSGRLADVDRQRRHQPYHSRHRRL
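Cysteine protease activity tested under reducing, mildly acidic conditions (100 mM sodium acetate pH 5.5, 5 mM DTT) plus 0.01% Triton X-100. Cruzain 1.5 nM; substrate Z-FR-AMC 2 uM; 15 min compound preincubation at room temperature.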
Cruzain noTriton – cruzain (T. cruzi) inhibition without detergent; AID 1476; P25779; actives 2.3% (n = 200,000); purified cruzain, Z-FR-AMC fluorescence, no detergent; Potency, µM, for inactives: max response, negative = inhibition, usual class: inhibitors;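 note: plate controls were enzyme without inhibitor for no effect and buffer without enzyme for full effect; nearly all actives have a fitted effect of over 40% in size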
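Purified cruzain at 1.5 nM, pre-incubated 15 min with compound at room temperature in 100 mM sodium acetate pH 5.5, 5 mM DTT, 0.00005% Triton X-100. Reaction started with 2 uM Z-FR-AMC; AMC fluorescence increase over 60 s gives rate.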
Numbers without * were called inactive; ? = inconclusive. Calls come from the whole dose curve; as a rule, active = well fitted curve in the direction sought with a large enough effect; inconclusive = small, poorly fitted or top-dose-only effect, or another doubt; inactive = no such curve, though single readings can be large; an effect the other way counts as inactive or inconclusive. Potency is the fitted concentration of half-maximal effect.

SMILES	Cruzain inh Det	Cruzain noTriton
CCc1ccc(-n2nc3ccc(NC(=O)c4cc5ccccc5o4)cc3n2)cc1	-1%	-2%
O=C(Cn1c(=O)n(Cc2ccc3c(c2)OCO3)c(=O)c2ccc(C(=O)NC3CCCCC3)cc21)Nc1ccccc1F	0%	13µM*
Cc1ccc(C)c(NC(=O)c2cc(S(=O)(=O)N3CCCc4ccccc43)ccc2F)c1	1%	-24%
Cc1ccc(C(=O)NCC(=O)OCC(=O)Nc2cc(C)c(C)cc2[N+](=O)[O-])cc1	8.9µM*	10µM*
CCCCOc1ccccc1CC1C(=O)Nc2ccc(Br)cc21 (stereo not given)	-16%	-1%
C=CCN(CC=C)S(=O)(=O)c1ccc(NC(=S)NC(=O)c2ccc(-c3ccccc3)cc2)cc1	1%	-8%
CCc1ccc(S(=O)(=O)c2c(C(=O)c3ccc(C)c(C)c3)cnc3ccccc23)cc1	-3%	13µM*
Cc1ccc(N=C2C(=S)N(c3ccc(C)cc3)C(=N)N2/N=C/c2ccc(Cl)cc2)cc1	-4%	3.2µM*
COc1ccc(C(C(=O)NC2CCCC2)N(C(=O)c2snc(-c3ccc(F)cc3)c2N)c2ccc(OC)cc2)cc1 (stereo not given)	2%	25µM*
Cc1ccc(NC(=O)COc2ccc3oc4c(c3c2)CCCC4)c(C)c1	-1%	10%
COc1ccc(-c2nn(-c3ccccc3)cc2/C=N/NC(=O)c2ccc(Br)o2)cc1	0%	25µM*
CCOC(=O)C1(N(CC)CC)Sc2cc(C)ccc2NC1=O (stereo not given)	-8%	-1%
COc1ccc(OCC(=O)Nc2ccc3c(c2)N(C)C(=O)c2ccccc2S3)cc1	-3%	2%
CCCCn1c2ccccc2c2nnc(SCC(=O)Nc3ccc(NC(C)=O)cc3)nc21	?	20µM*
Cc1ccc2nc(C3CCCN(C(=S)Nc4cccc(C)c4C)C3)[nH]c2c1 (stereo not given)	14µM*	16µM*
Cc1cccc(NC(=O)c2cc(S(=O)(=O)NCCc3ccccc3)ccc2F)c1C	0%	1%
O=C1CCC(c2ccccc2)=NN1c1nc2ccccc2s1	6%	0%
CN1C(=O)C2(c3ccccc31)N(c1ccc(F)c(Cl)c1)C(=O)CS2(=O)=O (stereo not given)	-1%	?
CCOc1ccc(NC(=O)/C(C#N)=C\c2ccc(-c3ccc(Cl)cc3)o2)cc1	-2%	-4%
Cc1cc(NC(=O)c2ccc(F)cc2F)n(-c2nc3ccccc3[nH]2)n1	4%	20µM*
Cc1ccc(NC(=O)CC2Sc3ccccc3NC2=O)c(Br)c1 (stereo not given)	4%	-6%
CCn1cc(C(=O)N(C)Cc2ccccc2)c(=O)c2cc(S(=O)(=O)N3CCCCC3)ccc21	-5%	25%
CN1CCN(C(=O)CSc2nc(-c3ccncc3)ccc2C#N)CC1	-5%	2%
COC(=O)[C@@]1(Cc2ccc(F)cc2)[C@H]2c3cc(C(=O)N4CCCC4)n(Cc4ccccn4)c3C[C@H]2CN1C(=O)c1ccccc1	1%	?
Cc1sc2ncnc(Sc3ccccc3C(=O)Nc3ccc(C#N)cc3)c2c1C	-5%	12%
SMILES	Cruzain inh Det	Cruzain noTriton
Cc1cc(=O)cc2oc3cc(N)c(-c4c(C)cc(O)cc4O)c(C)c3nc1-2	-5%	-5%
CC(=O)NCCc1nc2ccccc2n1CCCCOc1ccc(Cl)cc1	-10%	?
Cc1ccccc1C(=O)NC(NC(=S)Nc1ccc(S(N)(=O)=O)cc1)C(Cl)(Cl)Cl (stereo not given)	13µM*	-27%
CCn1cc(/C=N/NC(=O)c2cc3c(ccc4ccccc43)o2)c2ccccc21	-2%	7.9µM*
CC1=C(c2ccc(C)c(C)c2)S(=O)(=O)N(Cc2ccc(C(=O)NCc3ccccc3F)cc2)C1=O	-3%	25µM*
Cc1ccc(C(=O)c2sc(Nc3ccc(F)cc3)c(C#N)c2N)cc1	-9%	?
O=C(COC(=O)c1cccc(NC(=O)c2ccc(Br)cc2)c1)c1ccc(Cl)cc1	-2%	9%
COc1ccc(C(=O)CC2(O)C(=O)N(CCc3ccccc3)c3ccc(Br)cc32)cc1OC (stereo not given)	-10%	?
COc1cc2c(cc1NC(=O)c1cccc([N+](=O)[O-])c1)oc1ccccc12	-1%	16µM*
Cc1ccc(C)c2[nH]c(=O)c(CN(Cc3ccc4c(c3)OCO4)Cc3nnnn3Cc3ccco3)cc12	-1%	-7%
CC(=O)C1=C(C)NC(SCC(=O)c2cc(Cl)ccc2Cl)=C(C#N)C1c1ccco1 (stereo not given)	-18%	25µM*
COc1cc2cc(CNc3ccccc3)c(=O)n(CC(=O)Nc3ccccc3)c2cc1OC	-4%	-4%
CCOc1ccc(OCC)c(NC(=O)c2cc(-c3cccs3)nc3ccccc23)c1	3%	-1%
O=c1c(-c2cc(F)cc(F)c2)nc2cnc(N3CCOCC3)nc2n1-c1ccccc1	1%	-3%
COc1ccc(-n2cc(C(=O)NCCc3ccc(C)cc3)c3ccccc3c2=O)cc1	-5%	25µM*
CCOC(=O)c1sc2ccccc2c1S(=O)(=O)N1CCN(c2cccc(C)c2C)CC1	-2%	13µM*
COc1ccc(S(=O)(=O)N2CCCCC2)cc1NS(=O)(=O)c1cc(Cl)ccc1Cl	-6%	20µM*

From PubChem
